For 40 compounds, outcome and activation results are on record in PubChem BioAssay (Tox21).

Inconclusive results are not listed. Calls of active or inactive are those of the source. Calls come from the whole dose curve.
% is set by controls: 0 for no effect and ±100 for the full control effect.

For this assay, the target named is Vitamin D3 receptor (Homo sapiens) (UniProt P11473). As to the kind of experiment: qHTS assay to identify small molecule agonists of the vitamin D receptor (VDR) signaling pathway (AID 743222). The following applies: HEK293T VDR-UAS-bla, beta-lactamase FRET ratio, 16 h; series mostly up to 63.5 µM. The text has this: National Center for Advancing Translational Sciences [NCATS]
Sequence of Vitamin D3 receptor (Homo sapiens) (P11473 whole entry, looked up): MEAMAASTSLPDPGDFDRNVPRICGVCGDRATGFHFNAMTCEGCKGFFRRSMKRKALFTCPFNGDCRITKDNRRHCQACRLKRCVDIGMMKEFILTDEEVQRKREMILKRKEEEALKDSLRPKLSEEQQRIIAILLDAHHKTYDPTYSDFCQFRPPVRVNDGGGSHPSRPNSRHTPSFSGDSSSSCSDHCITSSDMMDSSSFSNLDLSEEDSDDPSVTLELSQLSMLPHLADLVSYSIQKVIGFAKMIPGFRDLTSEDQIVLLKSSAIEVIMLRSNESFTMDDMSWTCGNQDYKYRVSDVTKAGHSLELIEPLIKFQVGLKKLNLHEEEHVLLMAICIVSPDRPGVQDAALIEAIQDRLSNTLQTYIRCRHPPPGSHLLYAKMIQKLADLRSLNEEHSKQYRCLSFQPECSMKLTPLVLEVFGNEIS
NIH Chemical Genomics Center [NCGC]
U.S. Environmental Protection Agency [EPA]
National Institutes of Environmental Health Sciences [NIEHS]
National Toxicology Program [NTP]
U.S. Food and Drug Administration [FDA]
The vitamin D receptor (VDR), a member of nuclear hormone receptor superfamily, plays a critical role in calcium homeostasis and bone metabolism. It is also involved in cell differentiation and growth, and thrombogenicity.
Tox21 Assay Protocol Summary:
VDR-bla cells were dispensed at 2,000 cells/6 uL/well into black wall/clear-bottom 1536-well plates using a Multidrop Combi (Thermo Fisher Scientific, Waltham, MA) dispenser. After the assay plates were incubated at a 37C and 5% CO2 for 4 h, 23 nL of compounds dissolved in DMSO, positive controls or DMSO only was transferred to the assay plate by a Pintool station (Kalypsys, San Diego, CA). The plates were incubated at 37C and 5% CO2 for 16 h. After 1 uL of LiveBLAzerTM B/G FRET substrate was added using a Bioraptr Flying Reagent Dispenser (FRD) workstation (Beckman Coulter, Indianapolis, IN, USA), the plates were incubated at room temperature for 2 h, and fluorescence intensity was measured by an Envision plate reader (PerkinElmer, Shelton, CT).
In the case of `CCC(C=O)CC`, the result was inactive.
In the case of `CC/C=C\CC1=C(C)CCC1=O`, the result was inactive.
Same read-out and setting: the value for `COc1ccc(C2CNC(=O)C2)cc1OC1CCCC1` (stereo not given) was “inactive”; that for `CC(C)CC(C)CC(C)CC(C)COC(=O)c1ccccc1C(=O)OCC(C)CC(C)CC(C)CC(C)C` (stereo not given) was “inactive”.
The same measure, in the same setting: for `CC(C)OC(=O)CCCCC(=O)OC(C)C` the value was “inactive”; for `NCCS`, “inactive”; for `Cc1ccc2c(c1)OCC(=O)CO2`, “inactive”.
In the case of `CCCCC(CC)COCCO` (stereo not given), the outcome was inactive.
As to `CC1=C(C(=O)O)N2C(=O)[C@@H](NC(=O)[C@H](N)c3ccc(O)cc3)[C@H]2SC1`, the result was inactive.
As for `Cc1cccc2nccnc12`, the result was inactive.
Take `CCCC(=O)C(C)=O`: the result was inactive.
For `CCOc1cc([N+](=O)[O-])c(OCC)cc1N1CCOCC1`, the result was inactive.
For `COc1cc(C(=S)N2CCOCC2)cc(OC)c1OC`, the result was inactive.
Take `C[C@@H](Oc1ccc(CNC(=O)c2cccnc2Oc2ccc3c(c2)OCO3)c(F)c1)C(=O)O`: the result was inactive.
The same measure, in the same setting: the value for `O=C1CCCC(=O)O1` was “inactive”.
With `CN1CCN(CC(=O)N2c3ccccc3C(=O)Nc3cccnc32)CC1`, the activation was 2.22% [at 6.01 µM] (inactive).
Regarding `C#CC(C)N(C)C(=O)Nc1ccc(Cl)cc1` (stereo not given), the outcome was inactive.
Regarding `CC(CN)CC(C)(C)CCN` (stereo not given), the outcome was inactive.
Regarding `COC(=O)[C@@H]1[C@H]2C[C@H]3c4[nH]c5ccccc5c4CCN3C[C@@H]2CC[C@@H]1O`, the outcome was inactive.
Turning to `CC(C)C(=O)OCc1cccc(OC(=O)[C@@H]2N3C(=O)[C@@H](NC(=O)Cc4ccccc4)[C@H]3SC2(C)C)c1`, the outcome was inactive.
Take `CCCC/C=C/C=C\C=O`: the outcome was inactive.
For the compound `COc1ccc(S(=O)(=O)N2c3ccc(Cl)cc3[C@@](O)(c3ccccc3Cl)[C@H]2C(=O)N2CCC[C@@H]2C(N)=O)cc1OC`, the result was inactive.
As to `O=C1O[C@@H]2[C@@H](O)[C@H](O)O[C@@H]2[C@H]1O`, the outcome was inactive.
On to `Cc1cc2cc3c(C)cc(=O)oc3c(C)c2o1`, for which the result was inactive.
Same read-out and setting: the value for `Nc1ncnc(Nc2ccccc2)n1` was “inactive”.
For `O=C(NCCc1c[nH]c2ccccc12)c1cccnc1`, the outcome was inactive.
On to `CC(C)C[C@H](NC(=O)CNC(=O)[C@H](Cc1ccc(O)cc1)NC(=O)[C@H](CO)NC(=O)[C@H](Cc1c[nH]c2ccccc12)NC(=O)[C@H](Cc1cnc[nH]1)NC(=O)[C@@H]1CCC(=O)N1)C(=O)N[C@@H](CCCN=C(N)N)C(=O)N1CCC[C@H]1C(=O)NCC(N)=O` (stereo in doubt), for which the result was inactive.
For `CCNC(=O)C1CC(C)CCC1C(C)C` (stereo not given), the result was inactive.
Consider `COCCOCCOCCOCCOCCO`, for which the outcome was inactive.
`CN=C(NC#N)Nc1ccc(C2=NNC(=O)CC2C)cc1` (stereo not given): the result was inactive.
`O=C(NCC(O)CO)c1c(I)c(C(=O)NCC(O)CO)c(I)c(N(CCO)C(=O)CO)c1I` (stereo not given): the outcome was inactive.
The same measure, in the same setting: the value for `CC[C@H](C)C(=O)O[C@H]1C[C@H](O)C=C2C=C[C@H](C)[C@H](CC[C@@H](O)C[C@@H](O)CC(=O)O)[C@H]21` was “inactive”; that for `O=C(CCNNC(=O)c1ccncc1)NCc1ccccc1` was “inactive”.
Still for that read-out and setting: the value for `O=C(O)c1ccc(Cl)cc1Cl` was “inactive”; that for `CC(=O)Nc1ccc(S(=O)(=O)Nc2ccc([N+](=O)[O-])cc2)cc1` was “inactive”.
Take `O=C1CC(c2ccc(Cl)cc2)CC(=O)N1`: the outcome was inactive.
Same read-out and setting: for `CCC(C)(CCC(C)C)C(=O)O` (stereo not given) the value was “inactive”; for `CCOC(=O)/C=C/c1ccccc1`, “inactive”; for `O=S(=O)(O)CCN1CCN(CCO)CC1`, “inactive”.
With `CNS(=O)(=O)CCc1ccc2[nH]cc(C3CCN(C)CC3)c2c1`, the outcome was inactive.
